Source: PubChem BioAssay
Calls of active or inactive are those of the source. Unless noted, the rule behind the calls is not given here.

Legend:
[1] = test system: Wnt5a (protein binding on small-molecule microarray); assay: Wnt5a binders on small-molecule microarray, primary screen, biophysical, 635/667 nm fluorescence (AID 1142); details: 635 nm fluorescence, higher = more signal;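 note: fluorescence read at 667 nm with signal to noise per printed feature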
[2] = cell viability in Huh7 cells, primary screen, cytotoxicity control for HCV replication inhibitor project, CellTiter-Glo luminescence, basal, 48 h (AID 1143); details: Huh7 HCV replicon, higher = more signal, called active from +8 up or from −8 down;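 note: Huh7 hepatoma cells carrying a hepatitis C replication reporter with no stimulus; test concentration not given here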
[3] = P. aeruginosa biofilm formation inhibitors, primary screen, PAO1 strain, BacTiter-Glo luminescence, LB-PBS (AID 1144); details: 12 h, higher = more signal
[4] = CREB reporter modulators without forskolin, primary screen, cell-based, PC12, CRE-LacZ reporter, unstimulated (AID 1145); details: no forskolin, luminescence, 4.5 h, higher = more signal, called active from +8 up or from −8 down
[5] = CREB reporter modulators under forskolin, primary screen, cell-based, PC12, CRE-LacZ reporter, forskolin-stimulated (AID 1146); details: luminescence, 4.5 h, higher = more signal, called active from +8 up or from −8 down;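 note: PC12 cells with 6xCRE LacZ reporter stimulated by forskolin 10 µM; beta-galactosidase reporter signal reflecting CREB driven transcription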
[6] = molecular target: Streptavidin (Streptomyces avidinii) (UniProt P22629); assay: streptavidin binders on small-molecule microarray, primary screen, artefact control for SMM compound annotation, biophysical, 635/667 nm fluorescence (AID 1147); details: streptavidin binding, higher = more signal;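 note: signal reflects streptavidin binding to arrayed compounds as a control protein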
Chain of Streptavidin (Streptomyces avidinii) (P22629 whole entry, looked up): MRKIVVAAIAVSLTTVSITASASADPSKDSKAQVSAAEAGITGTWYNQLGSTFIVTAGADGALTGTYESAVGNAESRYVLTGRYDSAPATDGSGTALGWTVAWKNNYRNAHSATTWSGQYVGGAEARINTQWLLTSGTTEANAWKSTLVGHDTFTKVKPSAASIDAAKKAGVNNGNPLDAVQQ

[7] = small-molecule binders of probe aInhba, primary screen, biochemical, small-molecule microarray, 635/667 nm fluorescence (AID 1148); details: higher = more signal;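 note: score merges 667nm spot fluorescence with signal-to-noise for antibody binding to printed compounds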
Torsin-1A (Homo sapiens) [8] = molecular target: Torsin-1A (Homo sapiens) (UniProt O14656); assay: torsin A binders from cell lysate, primary screen, small-molecule microarray, wild-type, 635/667 nm (AID 1149); details: COS7 hTOR1A-WT lysate, 635 nm fluorescence, higher = more signal
Chain of Torsin-1A (Homo sapiens) (O14656 whole entry, looked up): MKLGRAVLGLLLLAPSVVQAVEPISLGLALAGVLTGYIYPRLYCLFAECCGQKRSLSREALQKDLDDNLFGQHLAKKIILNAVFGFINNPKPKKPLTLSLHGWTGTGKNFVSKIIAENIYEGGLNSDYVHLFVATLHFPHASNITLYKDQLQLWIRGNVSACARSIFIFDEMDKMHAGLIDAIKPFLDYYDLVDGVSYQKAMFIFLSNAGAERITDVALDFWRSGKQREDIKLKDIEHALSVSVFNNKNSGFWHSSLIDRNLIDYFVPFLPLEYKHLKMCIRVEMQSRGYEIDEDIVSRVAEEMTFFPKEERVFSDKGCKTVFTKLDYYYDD

Torsin-1A (Homo sapiens) [9] = molecular target: Torsin-1A (Homo sapiens) (UniProt O14656); assay: small-molecule binders of mutant TOR1A in lysate, primary screen, cell lysate, small-molecule microarray, COS7 lysate, 635/667 nm fluorescence (AID 1150); details: COS7 hTOR1A mutant lysate, 635 nm fluorescence, higher = more signal;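 note: score pools 667 nm emission and signal to noise measuring lysate protein binding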
[10] = test system: Sonic hedgehog protein (Shh); assay: small-molecule binders of Shh protein, primary screen, biochemical, small-molecule microarray, 635/667 nm fluorescence (AID 1151); details: small-molecule microarray binding, 635 nm fluorescence; higher = more signal;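 note: Shh protein binding to compounds spotted on small-molecule microarray slides; score combines spot fluorescence intensity with signal-to-noise across triplicate slides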
[11] = E. coli DRC41 culture turbidity changes, primary screen, E. coli filamentation inducer project, strain DRC41, OD650, 48 h (AID 1152);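 note: E. coli MC1000 strain DRC41 lacking acrAB efflux pump and sulA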; details: E. coli DRC41 (acrAB sulA), higher = more signal, called active from +8 up or from −8 down
[12] = small-molecule binders of probe aLefty1, primary screen, biochemical, small-molecule microarray, 635/667 nm fluorescence (AID 1153); details: higher = more signal;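 note: score merges spot fluorescence with signal-to-noise ratio from the scanned slide images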
[13] = PSAC antagonists in infected red cells, primary screen, cell-based, P. falciparum Indochina, OD700, 1 h (AID 1154); details: P. falciparum Indochina infected RBC osmotic lysis, higher = more signal, called active from +8 up or from −8 down
[14] = PSAC antagonists in infected red cells, primary screen, cell-based, P. falciparum Indochina, OD700, 2 h (AID 1155);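 note: lysis reports solute entry through the parasite surface anion channel PSAC; channel blockers reduce lysis of infected cells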; details: P. falciparum Indochina infected erythrocytes, osmotic lysis OD700; higher = more signal, called active from +8 up or from −8 down
[15] = osmotic lysis modulators in infected erythrocytes, primary screen, PSAC antagonist project, cell-based, P. falciparum Indochina, OD700, 3 h (AID 1156); details: higher = more signal, called active from +8 up or from −8 down
[16] = PSAC antagonists in infected red cells, primary screen, cell-based, P. falciparum Indochina, OD700, 18 h (AID 1157); details: P. falciparum Indochina infected erythrocytes, osmotic lysis OD700, 18 h; higher = more signal, called active from +8 up or from −8 down
[17] = modulators of S6 phosphorylation in cells, primary screen, cell-based, A549, cytoblot, luminescence, serum-stimulated (AID 1158); details: A549 phospho-S6 cytoblot, 5 h, higher = more signal;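 note: serum-stimulated A549 lung adenocarcinoma cells; signal is phosphorylated S6 detected by cytoblot immunostaining with HRP secondary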
[18] = molecular target: NADPH oxidase 2 (Homo sapiens) (UniProt P04839); assay: NOX2-dependent H2O2 signal modulators, primary screen, NOX inhibitor project, cell-based, HEK293-NOX2, PMA-stimulated, Amplex Red fluorescence (AID 1159); details: 45 min, higher = more signal, called active from +8 up or from −8 down; note: test concentration not given here
Chain of NADPH oxidase 2 (Homo sapiens) (P04839 whole entry, looked up): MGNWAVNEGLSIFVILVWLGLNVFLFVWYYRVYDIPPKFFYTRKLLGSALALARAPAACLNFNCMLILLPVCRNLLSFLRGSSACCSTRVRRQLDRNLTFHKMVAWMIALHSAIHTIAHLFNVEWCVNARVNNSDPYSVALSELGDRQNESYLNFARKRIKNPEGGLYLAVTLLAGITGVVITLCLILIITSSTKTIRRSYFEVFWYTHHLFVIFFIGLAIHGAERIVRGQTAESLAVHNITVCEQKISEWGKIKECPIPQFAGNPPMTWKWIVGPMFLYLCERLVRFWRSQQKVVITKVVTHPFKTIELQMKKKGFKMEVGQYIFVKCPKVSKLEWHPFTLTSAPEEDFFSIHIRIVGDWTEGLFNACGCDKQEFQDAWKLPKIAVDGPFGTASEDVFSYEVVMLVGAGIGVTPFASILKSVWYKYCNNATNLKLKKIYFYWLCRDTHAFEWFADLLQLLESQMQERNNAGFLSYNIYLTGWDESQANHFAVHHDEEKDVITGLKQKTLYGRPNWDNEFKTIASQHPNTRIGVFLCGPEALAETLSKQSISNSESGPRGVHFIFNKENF

[19] = molecular target: NADPH oxidase 4 (Homo sapiens) (UniProt Q9NPH5); assay: NOX4-dependent H2O2 signal modulators, primary screen, NOX inhibitor project, cell-based, HEK293-NOX4, tetracycline-induced, Amplex Red fluorescence (AID 1160); details: 45 min, higher = more signal, called active from +8 up or from −8 down
Chain of NADPH oxidase 4 (Homo sapiens) (Q9NPH5 whole entry, looked up): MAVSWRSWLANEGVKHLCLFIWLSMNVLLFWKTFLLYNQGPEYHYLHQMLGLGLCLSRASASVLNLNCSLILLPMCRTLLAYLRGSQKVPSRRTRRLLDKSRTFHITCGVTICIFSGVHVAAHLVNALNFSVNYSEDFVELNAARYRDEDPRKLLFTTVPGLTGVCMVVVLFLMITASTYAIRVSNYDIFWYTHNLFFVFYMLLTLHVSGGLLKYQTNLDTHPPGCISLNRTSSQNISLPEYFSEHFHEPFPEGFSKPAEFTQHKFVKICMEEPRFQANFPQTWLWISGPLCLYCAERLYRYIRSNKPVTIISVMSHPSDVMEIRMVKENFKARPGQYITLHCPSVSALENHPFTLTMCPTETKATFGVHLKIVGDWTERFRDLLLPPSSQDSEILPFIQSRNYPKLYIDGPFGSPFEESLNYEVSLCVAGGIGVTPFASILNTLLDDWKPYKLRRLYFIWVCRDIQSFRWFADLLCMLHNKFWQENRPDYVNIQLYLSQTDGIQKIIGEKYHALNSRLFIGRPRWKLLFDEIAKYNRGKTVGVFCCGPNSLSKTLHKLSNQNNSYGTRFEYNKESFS

[20] = molecular target: NADPH oxidase 5 (Homo sapiens) (UniProt Q96PH1); assay: NOX5-dependent H2O2 signal modulators, primary screen, NOX inhibitor project, cell-based, HEK293-NOX5, Amplex Red fluorescence (AID 1161); details: HEK293-NOX5, ionomycin, 45 min, higher = more signal
Chain of NADPH oxidase 5 (Homo sapiens) (Q96PH1 whole entry, looked up): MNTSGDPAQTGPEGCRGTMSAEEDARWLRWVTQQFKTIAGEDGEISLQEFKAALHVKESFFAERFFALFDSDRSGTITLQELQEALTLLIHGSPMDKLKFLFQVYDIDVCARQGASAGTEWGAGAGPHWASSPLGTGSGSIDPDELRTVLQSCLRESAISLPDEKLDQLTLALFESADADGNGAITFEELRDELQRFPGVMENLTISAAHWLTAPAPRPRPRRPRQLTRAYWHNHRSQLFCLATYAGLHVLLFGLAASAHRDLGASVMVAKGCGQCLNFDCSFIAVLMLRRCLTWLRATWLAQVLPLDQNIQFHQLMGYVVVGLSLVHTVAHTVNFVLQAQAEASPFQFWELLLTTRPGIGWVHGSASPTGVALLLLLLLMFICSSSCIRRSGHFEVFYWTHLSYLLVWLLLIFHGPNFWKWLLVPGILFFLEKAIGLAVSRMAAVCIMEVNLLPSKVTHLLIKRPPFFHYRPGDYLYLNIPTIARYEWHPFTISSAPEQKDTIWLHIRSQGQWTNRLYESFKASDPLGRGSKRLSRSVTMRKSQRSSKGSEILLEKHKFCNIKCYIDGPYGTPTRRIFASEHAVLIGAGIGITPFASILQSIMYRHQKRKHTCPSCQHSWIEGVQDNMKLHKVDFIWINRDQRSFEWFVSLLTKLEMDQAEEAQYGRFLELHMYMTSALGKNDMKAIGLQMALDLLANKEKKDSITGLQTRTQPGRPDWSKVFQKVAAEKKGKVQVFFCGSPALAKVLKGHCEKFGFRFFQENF

Row | Compound | composite z-score [1] | z-score [2] | z-score [3] | z-score [4] | z-score [5] | composite z-score [6] | composite z-score [7] | composite z-score (Torsin-1A (Homo sapiens) [8]) | composite z-score (Torsin-1A (Homo sapiens) [9]) | composite z-score [10] | z-score [11] | composite z-score [12] | z-score [13] | z-score [14] | z-score [15] | z-score [16] | z-score [17] | z-score [18] | z-score [19] | z-score [20]
1 | C=CCOC(=O)[C@H]1[C@@H]2C(=O)O[C@@H](c3ccccc3)[C@@H](c3ccccc3)N2[C@@H](c2ccc(OCCOC(=O)[C@H]3C[C@H]4C(=O)N[C@@H](CC(C)C)C(=O)N4[C@H]3c3ccc(O)cc3)cc2)[C@]12C(=O)Nc1ccc(I)cc12 | 0.931 | -0.289 (inactive) | -0.829 (inactive) | -0.122 (inactive) | 0.535 (inactive) | 0.335 | -0.0695 | 1.45 | 1.45 | 2.31 | -1.1 (inactive) | 0.0839 | -0.414 (inactive) | 0.739 (inactive) | -0.483 (inactive) | 0.47 (inactive) | -0.182 | 1.82 (inactive) | 0.43 (inactive) | 0.982
2 | COCCOC(=O)N1C(=O)[C@@]2(c3ccccc31)[C@H](c1ccc(O)cc1)N1[C@H](c3ccccc3)[C@H](c3ccccc3)OC(=O)[C@H]1[C@@H]2C(=O)NC[C@H](O)c1ccccc1 | -0.0136 | -1.03 (inactive) | 0.494 (inactive) | 0.595 (inactive) | 1.31 (inactive) | -0.551 | 0.0051 | 0.849 | 0.805 | 0.474 | 0.0221 (inactive) | 0.132 | 1.06 (inactive) | 0.664 (inactive) | 0.515 (inactive) | 0.563 (inactive) | 0.104 | 0.873 (inactive) | 0.0245 (inactive) | 0.604
3 | COc1ccc(C(=O)Nc2ccc(CN3C(=O)[C@@]4(O[C@@H](CC(=O)N5CCC[C@H]5CO)[C@H]([Si](C)(C)c5ccc(OC)cc5)[C@H]4C)c4ccccc43)cc2)cc1 | 0.553 | -1.38 (inactive) | -1.34 (inactive) | 1.88 (inactive) | -0.0184 (inactive) | 0.648 | 0.0074 | 0.826 | 0.797 | 1.66 | 0.482 (inactive) | 0.138 | 5.52 (inactive) | 1.06 (inactive) | 0.146 (inactive) | 0.77 (inactive) | 0.363 | 1.21 (inactive) | 1.23 (inactive) | 4.5
4 | C=CCC(OC(C)=O)[C@@H]1[C@@H](N(Cc2cccc3ccccc23)C(=O)c2ccc(-c3ccccc3)cc2)c2cc(OCCCO)ccc2N1C(=O)Cc1ccc(OC)cc1 (stereo not given in full) | 0.36 | -0.454 (inactive) | -0.266 (inactive) | -0.491 (inactive) | 0.117 (inactive) | 0.311 | 0.0018 | 0.0276 | -0.265 | 0.179 | 0.571 (inactive) | -0.277 | 0.177 (inactive) | -0.172 (inactive) | -1.02 (inactive) | 0.0144 (inactive) | 0.904 | -1.6 (inactive) | 0.32 (inactive) | 0.0661
5 | C=C/C=C/[C@H]1C(=C)CN([C@@H](Cc2ccccc2)C(=O)OC)[C@@H]1[C@H](O)Cc1ccccc1 | -0.224 | -0.123 (inactive) | 0.0605 (inactive) | 5.75 (inactive) | 0.794 (inactive) | -0.663 | -0.0736 | -1.74 | -1.4 | 0.122 | 0.297 (inactive) | -0.239 | 1.09 (inactive) | 0.804 (inactive) | -0.207 (inactive) | 0.257 (inactive) | -0.344 | -0.66 (inactive) | -0.432 (inactive) | -0.723
6 | C=C(CCCC)C(=O)CC[C@H](OC(C)=O)c1cccc(OCCO)c1 | -0.247 | -3.51 (inactive) | 0.428 (inactive) | 0.914 (inactive) | -0.057 (inactive) | -0.613 | -0.183 | -0.576 | -0.132 | 0.103 | 0.648 (inactive) | -0.263 | 5.27 (inactive) | -1.77 (inactive) | 1.57 (inactive) | -1.85 (inactive) | 0.73 | -1.94 (inactive) | -0.766 (inactive) | -2.8
7 | COc1ccc([Si](C)(C)[C@H]2[C@H](CCn3cc([C@H](O)c4ccccc4)nn3)O[C@@]3(C(=O)N(Cc4cccc(N5CCOC5=O)c4)c4ccccc43)[C@@H]2C)cc1 | 0.488 | -1.78 (inactive) | -0.394 (inactive) | -0.36 (inactive) | 1.32 (inactive) | 0.283 | -0.362 | 0.132 | 0.199 | 1.5 | -0.454 (inactive) | -0.249 | 26.1 (active) | 9.3 (active) | -0.295 (inactive) | 1.4 (inactive) | 0.17 | 0.0189 (inactive) | 2.51 (inactive) | 2.28
8 | C[C@]1(C(=O)NC2CC2)c2ccccc2C(=O)N(Cc2cc(C(F)(F)F)cc(C(F)(F)F)c2)[C@H]1c1ccc(CO)cc1 | 0.46 | -1.38 (inactive) | 0.501 (inactive) | -0.825 (inactive) | -1.25 (inactive) | 0.0956 | 0.225 | 0.372 | 0.329 | -0.0874 | 1.4 (inactive) | 0.0278 | 7.52 (inactive) | 1.18 (inactive) | 1.26 (inactive) | 0.599 (inactive) | 0.049 | -1.25 (inactive) | 0.222 (inactive) | 1.06
